In the supplement of paper PMC6518042:

These compounds were tested on Pectobacterium parmentieri SCC3193 (assay: DuctApe activity index (growth/respiration on compound as sole nutrient source, blank-subtracted) (activity index (0-3)); higher = stronger utilization of the compound, active = 3 or more). Conditions: nutrient role (plate category): carbon.
Procedure: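 Biolog Phenotype Microarray plates PM1, PM2A (carbon), PM3 (nitrogen) and PM4 (phosphorus/sulfur) inoculated with P. parmentieri SCC3193 in M9-C minimal salts medium with Biolog dye A, and read in the OmniLog for 46 h. Each well was tested in triplicate and the experiment was run twice. DuctApe computed a blank-subtracted activity index (AV, 0-3) from the mean curves; growth is positive at AV >= 3 and negative at AV <= 2.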
`O=C(O)C(O)C(O)C(=O)O` (stereo unspecified) [m-Tartaric acid] was tested, and the DuctApe activity index was 3 (active).
For `OCC1(O)OC[C@@H](O)[C@H](O)[C@@H]1O` (stereo partly drawn) [D-Tagatose], the DuctApe activity index was 0 (inactive).
With `O[C@@H]1[C@@H](O)[C@@H](O)CO[C@H]1O` [L-Arabinose] the DuctApe activity index was 3 (active).
In the case of `OCC1(O)OC[C@H](O)[C@@H](O)[C@@H]1O` (stereo partly drawn) [L-Sorbose], the DuctApe activity index is reported as 0 (inactive).
With `CC(O)(CC(=O)O)C(=O)O` (stereo unspecified) [Citramalic acid] the DuctApe activity index was 0 (inactive).
With `O=C(O)Cc1cccc(O)c1` [m-Hydroxyphenyl Acetic acid] the DuctApe activity index was 0 (inactive).
With `CCC(=O)O` [Propionic acid] the DuctApe activity index was 0 (inactive).
`OC[C@H]1O[C@H](OC[C@H]2OC(O)[C@H](O)[C@@H](O)[C@@H]2O)[C@H](O)[C@@H](O)[C@H]1O` (stereo partly drawn) [D-Melibiose] was tested, and the DuctApe activity index was 3 (active).
`O=C(O)CC(=O)O` [Malonic acid] was tested, and the DuctApe activity index was 0 (inactive).
For `C=C(CC(=O)O)C(=O)O` [Itaconic acid], the DuctApe activity index was 0 (inactive).
In the case of `CO[C@H]1O[C@H](CO)[C@@H](O)[C@H](O)[C@@H]1O` [a-Methyl-D-Mannoside], the DuctApe activity index is reported as 0 (inactive).
In the case of `O=C(CO)[C@@H](O)[C@H](O)[C@H](O)CO[C@H]1O[C@H](CO)[C@@H](O)[C@H](O)[C@H]1O` [Palatinose], the DuctApe activity index is reported as 0 (inactive).
For `COC(=O)C(C)=O` [Methylpyruvate], the DuctApe activity index was 3 (active).
In the case of `NCC(=O)N[C@@H](CC(=O)O)C(=O)O`, the DuctApe activity index is reported as 0 (inactive).
For `OC[C@H]1O[C@H](OC[C@H]2O[C@H](OC[C@H]3O[C@H](O[C@]4(CO)O[C@H](CO)[C@@H](O)[C@@H]4O)[C@H](O)[C@@H](O)[C@@H]3O)[C@H](O)[C@@H](O)[C@H]2O)[C@H](O)[C@@H](O)[C@H]1O` [Stachyose], the DuctApe activity index was 3 (active).
`C/C(=C/C(=O)O)C(=O)O` [Citraconic acid] was tested, and the DuctApe activity index was 0 (inactive).
`O=C(O)CC(O)C(=O)O` (racemic) [DL-Malic acid] was tested, and the DuctApe activity index was 3 (active).
With `O=C(O)[C@@H](O)[C@H](O)C(=O)O` [D-Tartaric acid] the DuctApe activity index was 0 (inactive).
For `O=C[C@H](O)[C@H](O)[C@@H](O)CO` [L-Lyxose], the DuctApe activity index was 0 (inactive).
With `C[C@H](O)[C@@H](N)C(=O)O` [D-Threonine] the DuctApe activity index was 0 (inactive).
In the case of `O=C(CO)[C@@H](O)[C@H](O)[C@@H](O)C(=O)O` [5-Keto-D-Gluconic acid], the DuctApe activity index is reported as 0 (inactive).
